From PubChem BioAssay AID1159580 (chemical genetic matrix, 2015)
“And” between values parts separate entries of the source, which are not always exact repeats. Equal values may be shown once. About 2,000 (36%) of roughly 5,500 compounds were called active. Not shown: some 18% with an inconclusive outcome. Cut-off read from the data, not from the text of the source: active = normalized growth mostly below about 0.91 (no sharp cut-off); inconclusive = no clear call, values can overlap the other calls; inactive = mostly above about 0.92. This is one part of the list.

Assay: chemical genetic growth profiling, strain panel (AID 1159580);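 note: tested at 20 µM; growth read once vehicle control cultures reached saturation at 30 °C; 1 = growth at the plate median or of vehicle wells; lower values mean less growth of the strain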
Details: S. cerevisiae deletion strains, growth OD

Measured: normalized growth

C=CCc1ccc2c(c1)OCO2
active: locus YAL013W, strain DEP1, hits give low values 0.863
inactive: locus YAL021C, strain ccr4, hits give low values 1.02 | locus YAL026C, strain drs2, hits give low values 1.04 | locus YAL030W, strain snc1, hits give low values 1.01 | locus YBL061C, strain skt5, hits give low values 1.02 | locus YBR009C, strain hhf1, hits give low values 1.05 | locus YBR021W, strain FUR4, hits give low values 1.03 | locus YBR023C, strain chs3, hits give low values 1.03 | locus YBR171W, strain sec66, hits give low values 1.02 | locus YBR229C, strain ROT2, hits give low values 1.02 | locus YBR231C, strain swc5, hits give low values 1.01 | locus YBR279W, strain paf1, hits give low values 1.03 | locus YCL011C, strain gbp2, hits give low values 1.03 | locus YCL016C, strain dcc1, hits give low values 1.05 | locus YCL029C, strain bik1, hits give low values 0.99 | locus YCL061C, strain MRC1, hits give low values 1.06 | locus YCL069W, strain vba3, hits give low values 1.01 | locus YCR088W, strain abp1, hits give low values 1.02 | locus YDL005C, strain med2, hits give low values 1.02 | locus YDL035C, strain GPR1, hits give low values 1.03 | locus YDL040C, strain nat1, hits give low values 1.01 | locus YDL074C, strain BRE1, hits give low values 1.02 | locus YDL101C, strain DUN1, hits give low values 0.999 | locus YDL185W, strain tfp1, hits give low values 1.01 | locus YDL192W, strain arf1, hits give low values 0.99 | locus YDR001C, strain nth1, hits give low values 1.02 | locus YDR069C, strain doa4, hits give low values 1.03 | locus YDR101C, strain arx1, hits give low values 0.985 | locus YDR137W, strain rgp1, hits give low values 1.05 | locus YDR159W, strain sac3, hits give low values 0.976 | locus YDR162C, strain NBP2, hits give low values 1.01 | locus YDR195W, strain ref2 0.982 | locus YDR297W, strain sur2, hits give low values 1.01 | locus YDR318W, strain mcm21, hits give low values 0.996 | locus YDR334W, strain swr1, hits give low values 1.03 | locus YDR335W, strain msn5, hits give low values 1.02 | locus YDR388W, hits give low values 0.987 | locus YDR392W, strain spt3, hits give low values 0.965 | locus YDR502C, strain sam2, hits give low values 0.992 | locus YEL003W, strain gim4, hits give low values 1.02 | locus YEL037C, strain rad23, hits give low values 1.02 | locus YEL061C, strain CIN8 (second series), hits give low values 1.02 | locus YEL061C, strain CIN8, hits give low values 1 | locus YER015W, strain faa2, hits give low values 1.01 | locus YER016W, strain bim1, hits give low values 1 | locus YER110C, hits give low values 0.982 | locus YER111C, strain swi4, hits give low values 1.02 | locus YER155C, strain BEM2 (second series), hits give low values 0.956 | locus YER155C, strain BEM2, hits give low values 0.999 | locus YER167W, strain BCK2, hits give low values 1.02 | locus YFR010W, strain ubp6, hits give low values 1.05 | locus YGL078C, strain dbp3, hits give low values 0.993 | locus YGL086W, strain mad1, hits give low values 0.988 | locus YGL167C, strain pmr1, hits give low values 1.02 | locus YGL173C, strain kem1, hits give low values 1.02 | locus YGL227W, strain vid30, hits give low values 1.01 | locus YGL240W, strain doc1, hits give low values 0.972 | locus YGL248W, strain PDE1, hits give low values 1.01 | locus YGL253W, strain hxk2, hits give low values 1.04 | locus YGR135W, strain pre9, hits give low values 1.01 | locus YGR229C, strain SMI1, hits give low values 1.03 | locus YGR252W, strain gcn5, hits give low values 1.06 | locus YHR013C, strain ard1, hits give low values 1.06 | locus YHR027C, strain rpn1, hits give low values 1.02 | locus YHR030C, strain SLT2, hits give low values 1 and 0.954 | locus YHR079C, strain IRE1 (second series), hits give low values 0.989 | locus YHR079C, strain IRE1, hits give low values 0.965 | locus YHR094C, strain hxt1, hits give low values 0.981 | locus YHR129C, strain ARP1, hits give low values 1 | locus YHR142W, strain chs7, hits give low values 1.07 | locus YHR200W, strain rpn10, hits give low values 0.99 | locus YIL066C, strain RNR3, hits give low values 1.02 | locus YIL073C, strain SPO22, hits give low values 1.01 | locus YIL125W, strain kgd1, hits give low values 0.988 | locus YIR030C, strain dcg1, hits give low values 0.988 | locus YJL092W, strain hpr5, hits give low values 1.03 | locus YJL095W, strain BCK1 (second series), hits give low values 1.03 | locus YJL095W, strain BCK1, hits give low values 1.01 | locus YJL115W, strain asf1, hits give low values 1.02 | locus YJL129C, strain trk1, hits give low values 1.01 | locus YJL134W, strain LCB3, hits give low values 1 | locus YJL154C, strain vps35, hits give low values 1.01 | locus YJL164C, strain tpk1, hits give low values 1.04 | locus YJL166W, strain qcr8, hits give low values 1.04 | locus YJL168C, strain set2, hits give low values 0.987 | locus YJL187C, strain SWE1 (second series), hits give low values 1.01 | locus YJL187C, strain SWE1, hits give low values 1.03
